KinaseGlo FLuc: counter-screen: inhibitors of Kinase-Glo firefly luciferase. Q27757. Kinase-Glo luciferase, ATP luminescence, 8 min. Potency, µM (top dose mostly 38.3 µM), most hits filed as inhibitors. 200,000 compounds, 0.28% hits. AID 1379; note: nearly all actives have a fitted effect of over 60% in size
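Recombinant Kinase-Glo luciferase, 10 uM ATP (linear range), luciferin; imidazole pH 7.2 / KCl / MgCl2 / Tween / BSA buffer; 8 min RT; luminescence.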
FLuc counter: firefly luciferase modulation, counter-screen for miR-21 project; purified FLuc, Km substrates, luminescence inhibition; Potency, µM (titrated, usually from 57.5 µM), usual class: inhibitors; AID 588342; 360,000 compounds, 6.9% hits; note: nearly all actives have a fitted effect of over 55% in size
Target sequence (P08659 whole entry, looked up): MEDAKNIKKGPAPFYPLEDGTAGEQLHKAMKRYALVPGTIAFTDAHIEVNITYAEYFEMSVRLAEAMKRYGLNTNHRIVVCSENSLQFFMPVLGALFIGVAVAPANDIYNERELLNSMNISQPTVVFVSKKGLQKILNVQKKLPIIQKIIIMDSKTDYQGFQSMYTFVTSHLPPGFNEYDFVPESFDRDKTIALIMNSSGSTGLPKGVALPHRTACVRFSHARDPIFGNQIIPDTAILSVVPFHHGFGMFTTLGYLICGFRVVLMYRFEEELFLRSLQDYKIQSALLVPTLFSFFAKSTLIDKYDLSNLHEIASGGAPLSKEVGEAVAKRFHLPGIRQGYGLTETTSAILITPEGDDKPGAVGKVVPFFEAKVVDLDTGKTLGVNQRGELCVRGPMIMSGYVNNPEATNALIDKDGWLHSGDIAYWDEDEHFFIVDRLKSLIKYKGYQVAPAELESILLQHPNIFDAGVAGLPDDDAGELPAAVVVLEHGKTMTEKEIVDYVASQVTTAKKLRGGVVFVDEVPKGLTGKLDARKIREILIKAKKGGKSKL
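Purified P. pyralis luciferase (10nM final) with 10uM D-luciferin and 10uM ATP (Km levels) in 50mM Tris acetate pH 7.5, 10mM Mg acetate, 0.01% Tween-20, 0.05% BSA; qHTS 6-point titration, ~60 µM downward; luminescence read.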
SMN2 splice enh: enhancers of SMN2 splice variant expression | HEK293 SMN2-luciferase splicing reporter, luminescence, 30-36 h | Potency, µM (series often up to 46.1 µM), usual class: activators | 210,000 compounds, 2.8% hits | AID 1458; note: nearly all actives have a fitted effect of over 55% in size
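HEK293 cells carry an SMN2 […]–luciferase reporter in which exon 7 inclusion puts luciferase in frame. Cells were plated 10-12 h before compound addition, then incubated 30-36 h at 37C. ONE-Glo luminescence was read; sodium butyrate at 4.5 mM final served as control.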
Rab9 prom act: activators of Rab9 promoter; Huh7 Rab9 promoter-luciferase reporter, luminescence, 24 h; Potency, µM (top dose mostly 9.22 µM), usual class: activators; 320,000 compounds, 2.8% hits; AID 485297; note: nearly all actives have a fitted effect of over 60% in size
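Huh7 reporter line, Rab9 promoter upstream of luciferase. Compound exposure 24 h at 37 °C in reduced-serum medium with 10% FBS. Read-out: luminescence.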
NPC1 promoter act: activates the NPC1 promoter; 320,000 compounds, 2.4% hits; Huh7 NPC1 promoter luciferase reporter, 24 h; Potency, µM (titrated, usually from 9.22 µM), hits mostly activators; note: nearly all actives have a fitted effect of over 60% in size
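Luminescence read-out of NPC1 promoter-driven luciferase in stably transfected Huh7 cells; compounds delivered in DMSO and left 24 h at 37C, 5% CO2, qHTS titration format.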
ELG1 genotox: genotoxicity induction in ELG1-luciferase HEK293T cells; HEK293T ELG1-luciferase reporter, luminescence, 16 h; Potency, µM (highest dose often 46 µM), most hits filed as activators; 330,000 compounds, 1.3% hits; note: nearly all actives have a fitted effect of over 60% in size
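Genotoxicity was scored as increased ELG1-luciferase reporter signal, measured by ONE-Glo luminescence (30 min, room temperature). Compound or vehicle exposure of the HEK293T reporter cells lasted 16 hr at 37°C.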
Large screens that a line does not name were inactive. This is a sample that favours compounds with a hit; in the whole collection about 7.3% have one here. Calls come from the whole dose curve; as a rule, active = well fitted curve in the direction sought with a large enough effect; inconclusive = small, poorly fitted or top-dose-only effect, or another doubt; inactive = no such curve, though single readings can be large; an effect the other way counts as inactive or inconclusive.

Cc1cc(C(=O)COC(=O)c2csc3c2CCCC3)c(C)n1C	FLuc counter 12µM
Cc1ccccc1OCC(=O)Nc1ccccc1C(=O)OCc1cc(=O)n2c(C)csc2n1	none (no result: KinaseGlo FLuc, SMN2 splice enh, Rab9 prom act, NPC1 promoter act, ELG1 genotox)
Fc1ccccc1NC(=S)N1CCC(c2ccccc2)C1 (stereo unspecified)	FLuc counter inconclusive, Rab9 prom act inconclusive, NPC1 promoter act inconclusive, ELG1 genotox inconclusive
CCN1CCC(NC(=O)Nc2cc(Cl)ccc2OC)CC1	none
O=C(COc1ccccc1F)Nc1ccc2nc(SCC(=O)N3CCOCC3)sc2c1	FLuc counter 21µM (no result: KinaseGlo FLuc, SMN2 splice enh, Rab9 prom act, NPC1 promoter act, ELG1 genotox)
COCCn1c(C)cc(C(=O)COC(=O)c2ccc([N+](=O)[O-])o2)c1C	FLuc counter 12µM
COc1ccc(C(=O)COC(=O)CCn2nnc(-c3cccc(O)c3OC)n2)cc1	FLuc counter 9.5µM
Cc1cc(C(=O)N/N=C/c2ccc[nH]2)no1	none
CC(C)(C)OC(=O)N/N=C\c1ccc([N+](=O)[O-])s1	FLuc counter 26.9µM
Cc1cc(N2CCN(c3ccc(F)cc3)CC2)nc(-c2ccccc2)n1	none
Cc1ccc(-c2nn(-c3ccccc3)cc2/C=N/NC(=O)CSc2nnc(C)n2-c2ccccc2)cc1	FLuc counter inconclusive, SMN2 splice enh inconclusive, NPC1 promoter act inconclusive
CCOc1ccccc1-c1noc(CCC(=O)Nc2cccnc2)n1	none (no result: KinaseGlo FLuc, SMN2 splice enh)
Cc1nn(-c2ccccc2)c(Cl)c1/C=N/NC(=O)c1ccc(CNc2ccccc2)o1	FLuc counter 2.13µM, SMN2 splice enh inconclusive
Nc1ccc(C(=O)N/N=C/c2cn(Cc3ccccc3F)c3ccccc23)cc1	FLuc counter 23.9µM (no result: KinaseGlo FLuc, SMN2 splice enh)
O=C(N/N=C/c1ccoc1)c1ccccc1	FLuc counter 27µM, ELG1 genotox inconclusive (no result: KinaseGlo FLuc, SMN2 splice enh)
Cc1cc(C)n(-c2nnc3c4ccccc4n(C)c3n2)n1	FLuc counter 4.78µM, Rab9 prom act 2.51µM, NPC1 promoter act 1.41µM, ELG1 genotox inconclusive (no result: KinaseGlo FLuc, SMN2 splice enh)
CCCn1c(-c2ccc(OC)cc2)nc2ccccc21	FLuc counter inconclusive
CC(=C/c1ccco1)/C=N/NC(=O)c1ccncc1	FLuc counter 17µM (no result: KinaseGlo FLuc, SMN2 splice enh)
CC(C)(C)c1ccc(NC(=O)C2=CN3CCS(=O)(=O)N=C3C=C2)cc1	FLuc counter 15µM (no result: KinaseGlo FLuc, SMN2 splice enh)
O=C(COC(=O)c1cc(S(=O)(=O)Nc2ccccc2Cl)ccc1O)Nc1nc2ccccc2s1	FLuc counter 21µM, Rab9 prom act inconclusive
CC(C)Sc1nc(N)nc(-c2cccs2)c1C#N	FLuc counter 17µM, SMN2 splice enh 18µM, Rab9 prom act 2.8µM, NPC1 promoter act inconclusive, ELG1 genotox inconclusive
CC(C)Cc1nc(SCC(=O)N2CC(C)OC(C)C2)c2c(=O)n(C)c(=O)n(C)c2n1 (stereo unspecified)	none (no result: KinaseGlo FLuc, SMN2 splice enh)
Cc1nn(-c2ccccc2Cl)c(Cl)c1/C=N/Nc1nc2ccccc2s1	FLuc counter 0.169µM
Cc1cccc(C)c1Nc1nnc(SCC(=O)NCc2cccs2)s1	none
CCCS(=O)(=O)N1CCC(C(=O)NC2CCC(C)CC2)CC1 (stereo unspecified)	Rab9 prom act 4µM, NPC1 promoter act inconclusive, ELG1 genotox inconclusive (no result: KinaseGlo FLuc, SMN2 splice enh)
Cn1c(/C=C/c2ccccc2)nc2ccccc21	KinaseGlo FLuc 7.1µM, FLuc counter 0.13µM, Rab9 prom act inconclusive, NPC1 promoter act 0.56µM, ELG1 genotox inconclusive (no result: SMN2 splice enh)
CC1(NC(=O)CCc2ccccc2)CCN(CCCc2ccccc2)C1=O (stereo unspecified)	none (no result: KinaseGlo FLuc, SMN2 splice enh)
COc1ccc(-c2ccc(-c3nnn(CC(=O)N4CCOCC4)n3)cc2)cc1	FLuc counter 0.38µM, SMN2 splice enh inconclusive, Rab9 prom act 2.8µM, NPC1 promoter act 3.2µM, ELG1 genotox inconclusive
O=C(Nc1nc(-c2ccc(Cl)cc2)cs1)C1CCCO1 (stereo unspecified)	FLuc counter 15µM, Rab9 prom act inconclusive, ELG1 genotox inconclusive
Nc1cccc(-c2cnc3ccccc3n2)c1	FLuc counter 7.57µM, Rab9 prom act inconclusive, NPC1 promoter act 2.51µM, ELG1 genotox 9.2µM (no result: KinaseGlo FLuc, SMN2 splice enh)
COC(=O)c1c(NC(=O)CN2CCN(c3ccccc3)CC2)c2c(C)cccc2n1C	none
O=C(CN(Cc1ccc(Br)cc1)S(=O)(=O)c1ccccc1)NCC1CCCO1 (stereo unspecified)	none (no result: KinaseGlo FLuc, SMN2 splice enh)
COc1ccc(OC)c(NC(=O)c2cc3sccc3n2C)c1	FLuc counter 12µM
O=C(CN1CCN(c2ccccn2)CC1)Nc1ccc(F)cc1F	none (no result: KinaseGlo FLuc, SMN2 splice enh)
O=C(Nc1ccccc1Cl)c1sc2cccc(Cl)c2c1Cl	FLuc counter inconclusive (no result: KinaseGlo FLuc, Rab9 prom act, NPC1 promoter act, ELG1 genotox)
Cc1ccc(-c2n[nH]c3c2C(c2ccc(C(C)(C)C)cc2)NC3=O)cc1 (stereo unspecified)	none (no result: KinaseGlo FLuc, Rab9 prom act, NPC1 promoter act, ELG1 genotox)
